For assay [1], the target named is Luciferin 4-monooxygenase (Photinus pyralis) (UniProt P08659). In words: qHTS assay to identify small molecule inhibitors of firefly luciferase (AID 1224835). Note: nearly all actives have a fitted effect of over 25% in size. In short, it runs like this:
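Biochemical qHTS: compounds run as interplate titrations against purified firefly enzyme, with D-luciferin and ATP each at its KM concentration. Light output recorded by CCD imaging.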

Assay [2] is described as follows: qHTS assay to identify small molecule agonists of the constitutive androstane receptor (CAR) signaling pathway - cell viability counter screen (AID 1224836). Note: nearly all actives have a fitted effect of over 45% in size. In short, it runs like this:
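Compound titrations (15 concentrations) went onto HepG2-CYP2B6-hCAR cells 4 h after seeding, alongside PK11195 at a final 0.75 uM; a 23 h, 37 C/5% CO2 incubation preceded CellTiter-Fluor viability measurement.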
A general note: Quantitative high-throughput screening tests each substance at several concentrations.

Assay [3] is described as follows: qHTS assay to identify small molecule antagonists of the constitutive androstane receptor (CAR) signaling pathway - cell viability counter screen (AID 1224837). Note: nearly all actives have a fitted effect of over 45% in size. In short, it runs like this: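 HepG2 cells stably expressing hCAR and a CYP2B6-2.2kb reporter were plated and pre-incubated 4 hr at 37 C/5% CO2, then given compounds at 15 concentrations plus 50 nM CITCO (final). After 23 hr, viability was read by CellTiter-Fluor fluorescence.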

In assay [4] the target is Nuclear receptor subfamily 1 group I member 3 (Homo sapiens) (UniProt Q14994). In words: qHTS assay to identify small molecule antagonists of the constitutive androstane receptor (CAR) signaling pathway (AID 1224838). Note: nearly all actives have a fitted effect of over 40% in size. In short, it runs like this:
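HepG2 cells stably co-transfected with hCAR and a CYP2B6-2.2kb luciferase reporter were seeded 4 h before compound addition at 15 concentrations. Cells were stimulated with 50 nM CITCO (final) for 24 h at 37 C; luciferase luminescence was then read.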

The target is the same in assay [5]. In words: qHTS assay to identify small molecule agonists of the constitutive androstane receptor (CAR) signaling pathway (AID 1224839).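 For activation: HepG2 cells stably carrying human CAR and a CYP2B6 luciferase reporter.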 Note: nearly all actives have a fitted effect of over 15% in size. Note: potency is the fitted concentration of half-maximal effect. In short, it runs like this: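 In this screen, CAR-driven CYP2B6 promoter activity is measured by luminescence in HepG2-CYP2B6-hCAR cells after 24 h with test compounds and 0.75 uM PK11195 (final concentration).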
Assay [6] in a line: qHTS assay to identify small molecule antagonists of the estrogen related receptor signaling pathway with the pleiotropic PPARgamma coactivator (PGC) from Tox21 10K library - cell viability counter screen (AID 1224840; active = well fitted cell-killing curve with a large enough effect in the repeat runs, not every such curve was filed as active; note: nearly all actives have a fitted effect of over 40% in size). In short, it runs like this:
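PGC/ERR cells were seeded at 2,000 cells/well and left 6 hours at 37 C/5% CO2 before pin-tool addition of compounds in DMSO. After 17.5 hours at 37 C, CellTiter-Fluor was added and fluorescence read 30 minutes later.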

The nature of assay [7]: qHTS assay to identify small molecule agonists of the hypoxia (HIF-1) signaling pathway - cell viability counter screen (AID 1224844; calls by dose curve; note: nearly all actives have a fitted effect of over 50% in size). In short, it runs like this:
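HRE-bla ME-180 cells in medium with 0.5% dialyzed FBS were preincubated 5 hrs at 37C, exposed to compounds for 17 hrs, then viability was read as CellTiter-Glo luminescence after 30 min at room temperature, in the reporter wells.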

Assay [8] in a line: qHTS assay to identify small molecule agonists of the hypoxia (HIF-1) signaling pathway (AID 1224846; active = well fitted activation curve with a large enough effect in the signal ratio in the repeat runs, not every such curve was filed as active; the % refers to the signal ratio). In short, it runs like this: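 HRE-bla ME-180 cells (beta-lactamase reporter under hypoxia response element) were plated at 2,000 cells/well in medium with 0.5% dialyzed FBS, rested 5 hrs, then given compounds in DMSO for 17 hrs at 37C, 5% CO2. Reporter induction was read with CCF4-AM FRET substrate.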

Assay [9] can be described thus: qHTS assay to identify small molecule agonists of H2AX - cell viability counter screen (AID 1224847; calls by dose curve; note: top concentration of the series differs between compounds; nearly all actives have a fitted effect of over 30% in size). In short, it runs like this:
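Read-out: CellTiter-Glo luminescence, 30 min RT. Cells: wild-type CHO-K1, 1000/well, 10% FBS, plated overnight at 37C. Treatment: 15 concentrations, 3 hr, 37C, 0.76% DMSO.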

Assay [10] is described as follows: qHTS RealTime-Glo MT Cell Viability Assay in HepG2 cells - 24 hour (AID 1224867). Note: nearly all actives have a fitted effect of over 50% in size. In short, it runs like this: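 Luminescence read-out: viable HepG2 cells reduce a prosubstrate to a NanoLuc substrate, giving a signal proportional to live cell number. Reads taken at 0, 8, 16, 24, 32 and 40 h of compound exposure at 37 C.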
A short description of assay [11]: qHTS RealTime-Glo MT Cell Viability Assay in HEK293 cells - 32 hour (AID 1224868). Note: top concentration of the series differs between compounds; nearly all actives have a fitted effect of over 50% in size. In short, it runs like this:
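Nonlytic real-time viability readout: viable cells convert prosubstrate to NanoLuc substrate, giving luminescence proportional to live cell number. HEK293, 600 cells/well, compound added after 5 h, continuous culture at 37 C.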

Assay [12] in a line: A CellTox Green Cytotoxicity Assay to monitor cytotoxicity in HEK293 cells - 0 hour (AID 1224869). Note: nearly all actives have a fitted effect of over 50% in size. In short, it runs like this:
(§1)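 HEK293 cells premixed with CellTox Green dye were seeded at 600 cells/well and left 5 h at 37 C/5% CO2 before pin transfer of 23 nL compound in DMSO. Fluorescence from dye bound to dead-cell DNA was read during 40 h treatment.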

A short description of assay [13]: qHTS RealTime-Glo MT Cell Viability Assay in HepG2 cells - 40 hour (AID 1224870). Note: nearly all actives have a fitted effect of over 50% in size. In short, it runs like this:
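HepG2 cells (600/well) mixed with RealTime-Glo MT reagent, settled 5 h at 37 C/5% CO2 before compound addition. Nonlytic NanoLuc luminescence from viable-cell prosubstrate reduction read repeatedly during 40 h treatment at 37 C.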

Assay [14] concerns the target Thyrotropin receptor (Homo sapiens) (UniProt P16473). Kind of assay: qHTS assay to identify small molecule agonists of the thyroid stimulating hormone receptor (TSHR) signaling pathway (AID 1224843; calls by dose curve; note: nearly all actives have a fitted effect of over 45% in size). In short, it runs like this:
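TSHR-HEK293 cells in agonist mode, 30 min room-temperature step, then cAMP measured by competitive HTRF (cAMP-d2 with anti-cAMP cryptate) after 1 h at room temperature. Tested at 15 concentrations in triplicate.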

Assay [15] can be described thus: qHTS assay to identify small molecule agonists of H2AX (AID 1224845; active = well fitted activation curve with a large enough effect in the signal ratio in the repeat runs, not every such curve was filed as active; the % refers to the signal ratio). In short, it runs like this:
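Wild-type CHO-K1 cells, plated overnight, exposed 3hr at 37C to 15 concentrations (0.76% DMSO final). Lysed, then HTRF anti-pH2AX (S139) cryptate and anti-H2AX-d2 antibodies, 24 hr room temperature; 665/620 nm emission read.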

A short description of assay [16]: A CellTox Green Cytotoxicity Assay to monitor cytotoxicity in HEK293 cells - 40 hour (AID 1224871). Note: nearly all actives have a fitted effect of over 45% in size. In short, it runs like this: as §1
Assay [17] in a line: qHTS assay to identify small molecule antagonists of the estrogen related receptor signaling pathway with the pleiotropic PPARgamma coactivator (PGC) from Tox21 10K library (AID 1224841; call rule not given here). In short, it runs like this: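 PGC/ERR reporter cells were seeded at 2,000 cells/well and held 6 hours at 37 C/5% CO2 before pin-tool addition of compounds in DMSO. After 18 hours at 37 C, One-Glo was added and luminescence read after 30 minutes at room temperature.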

Assay [18] in a line: qHTS assay to identify small molecule agonists of the estrogen related receptor signaling pathway with the pleiotropic PPARgamma coactivator (PGC) from Tox21 10K library (AID 1224842). Note: nearly all actives have a fitted effect of over 15% in size. In short, it runs like this:
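PGC/ERR reporter cell line, 2,000 cells per well, incubated 6 h at 37 C before 23 nL compound in DMSO was added. After 18 h at 37 C, One-Glo luminescence read following 30 min at room temperature.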

A short description of assay [19]: qHTS assay to identify small molecule antagonists of the estrogen related receptor (ERR) signaling pathway from Tox21 library (AID 1224848). Note: nearly all actives have a fitted effect of over 50% in size. In short, it runs like this:
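ERR reporter cell line (from NTP) seeded 2,000 cells/well, rested 6 h at 37 C/5% CO2, then pin-dosed with compounds in DMSO. After 18 h at 37 C, ONE-Glo added; luminescence read after 30 min at room temperature.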

Assay [20] in a line: qHTS assay to identify small molecule agonists of the estrogen related receptor (ERR) signaling pathway from Tox21 library (AID 1224849; calls by dose curve; note: nearly all actives have a fitted effect of over 15% in size). Conditions: ERR reporter cell line, ONE-Glo luciferase, 18 h; at 92.4 µM (top of the series) unless noted. In short, it runs like this:
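ERR reporter cell line (NTP) seeded, rested 6 h at 37 C/5% CO2, then pinned with Tox21 compounds in DMSO. After 18 h at 37 C, ONE-Glo luciferase luminescence was read following 30 min at room temperature.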

A number with no mark means an inactive call. Records with an inconclusive call do not appear. The source made the active and inactive calls. Unless noted, calls come from the whole dose curve; as a rule, active = well fitted curve in the direction sought with a large enough effect in the repeat runs; inconclusive = weak or mixed curves; inactive = no such curve, though single readings can be large; an effect the other way counts as inactive or inconclusive.
% is set by controls: 0 for no effect and ±100 for the full control effect.

Chain of Thyrotropin receptor (Homo sapiens) (P16473 whole entry, looked up): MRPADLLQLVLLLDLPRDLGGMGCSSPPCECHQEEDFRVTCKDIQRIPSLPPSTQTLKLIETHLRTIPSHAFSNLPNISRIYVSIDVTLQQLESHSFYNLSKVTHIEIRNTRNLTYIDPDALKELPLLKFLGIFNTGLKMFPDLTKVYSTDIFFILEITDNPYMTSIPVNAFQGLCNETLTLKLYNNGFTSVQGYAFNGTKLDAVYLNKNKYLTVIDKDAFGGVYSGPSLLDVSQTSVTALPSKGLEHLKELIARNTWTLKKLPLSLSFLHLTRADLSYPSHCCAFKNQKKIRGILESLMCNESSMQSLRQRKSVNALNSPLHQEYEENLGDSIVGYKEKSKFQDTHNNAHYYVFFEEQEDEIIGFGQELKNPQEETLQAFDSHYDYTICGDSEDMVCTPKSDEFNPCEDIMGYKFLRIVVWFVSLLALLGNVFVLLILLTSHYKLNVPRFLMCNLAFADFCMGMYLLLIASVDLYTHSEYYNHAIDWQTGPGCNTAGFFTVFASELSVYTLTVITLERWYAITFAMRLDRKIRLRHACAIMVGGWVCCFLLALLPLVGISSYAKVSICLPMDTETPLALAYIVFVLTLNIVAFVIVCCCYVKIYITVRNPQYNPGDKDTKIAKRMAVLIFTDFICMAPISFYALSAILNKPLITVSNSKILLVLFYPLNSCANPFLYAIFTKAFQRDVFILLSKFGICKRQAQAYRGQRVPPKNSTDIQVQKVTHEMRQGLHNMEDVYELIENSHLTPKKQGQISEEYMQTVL
Chain of Luciferin 4-monooxygenase (Photinus pyralis) (P08659 whole entry, looked up): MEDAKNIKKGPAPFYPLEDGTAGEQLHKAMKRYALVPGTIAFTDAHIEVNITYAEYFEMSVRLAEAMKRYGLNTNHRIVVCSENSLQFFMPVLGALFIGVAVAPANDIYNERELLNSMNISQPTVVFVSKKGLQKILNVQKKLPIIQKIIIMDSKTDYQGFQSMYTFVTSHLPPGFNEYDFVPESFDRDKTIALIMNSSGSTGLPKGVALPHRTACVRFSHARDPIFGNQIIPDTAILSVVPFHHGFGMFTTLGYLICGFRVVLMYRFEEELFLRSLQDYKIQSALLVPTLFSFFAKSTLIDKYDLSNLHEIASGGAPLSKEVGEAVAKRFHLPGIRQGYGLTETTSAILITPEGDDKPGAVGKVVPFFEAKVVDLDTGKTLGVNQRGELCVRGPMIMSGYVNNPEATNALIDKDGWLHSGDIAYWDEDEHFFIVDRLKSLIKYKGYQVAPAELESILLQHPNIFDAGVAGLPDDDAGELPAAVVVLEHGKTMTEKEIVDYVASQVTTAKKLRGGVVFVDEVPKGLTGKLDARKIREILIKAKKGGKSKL
Chain of Nuclear receptor subfamily 1 group I member 3 (Homo sapiens) (Q14994 whole entry, looked up): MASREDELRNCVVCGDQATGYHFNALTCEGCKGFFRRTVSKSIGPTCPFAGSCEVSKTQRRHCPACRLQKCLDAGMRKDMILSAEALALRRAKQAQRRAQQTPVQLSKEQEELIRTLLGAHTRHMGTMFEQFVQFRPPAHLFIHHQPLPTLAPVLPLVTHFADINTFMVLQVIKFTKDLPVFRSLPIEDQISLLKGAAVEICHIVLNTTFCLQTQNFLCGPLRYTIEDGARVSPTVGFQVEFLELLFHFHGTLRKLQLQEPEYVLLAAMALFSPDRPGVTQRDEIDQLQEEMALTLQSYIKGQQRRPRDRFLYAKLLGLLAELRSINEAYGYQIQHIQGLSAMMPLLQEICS

On to `N#CC(O)c1ccccc1` (centres undefined), for which the Potency entry in [1], in assay [2], in assay [3], in assay [4], in assay [5] and in [6] was “inactive” each time. Also, the Potency entry in [7], in assay [9], in assay [10], in assay [11], in assay [12] and in assay [13] was “inactive” each time. Also, the molecule was called inactive in [8].
Consider `Nc1cc(Cl)ccc1O`, for which the Potency entry in [1], in assay [2], in [3], in assay [4], in assay [6] and in [14] was “inactive” throughout. The Potency entry in assay [7], in [9], in assay [10], in [11], in [12] and in [13] was “inactive” throughout. In addition, in assay [5], the Potency was 52.7 µM (active). Besides, the outcome in [8] was inactive.
Turning to `CC1CN1P(=O)(N1CC1C)N1CC1C` (centres undefined), the Potency entry in assay [1], in assay [2], in [3], in [4], in assay [5] and in assay [6] was “inactive” each time. In addition, the Potency result in [7], in assay [15], in assay [9], in assay [10], in [11] and in [12] was “inactive” in each case. Further, the Potency result in [13] and in assay [16] was “inactive” throughout. The outcome in [8] was inactive.
Take `OCCSCSCCO`: the Potency entry in assay [1], in assay [2], in assay [3], in assay [4], in assay [5] and in assay [6] was “inactive” in each case. Also, the Potency result in [7], in [9], in assay [10], in assay [12], in [13] and in [16] was “inactive” in each case. Further, in assay [8], the result was inactive.
Regarding `CCOP(=O)(N=C1SCCS1)OCC`, the Potency entry in assay [1], in [2], in [3], in assay [4], in [5] and in [6] was “inactive” throughout. Moreover, the Potency result in assay [7], in assay [15], in assay [9], in assay [10], in assay [11] and in assay [12] was “inactive” throughout. The Potency entry in assay [13] and in assay [16] was “inactive” in each case. Moreover, the molecule was classed as inactive in assay [8].
For `CC(CCc1ccccc1)NC(C)C(O)c1ccc(O)cc1` (centres undefined), the Potency entry in assay [1], in [2], in assay [3], in assay [4], in assay [5] and in assay [6] was “inactive” each time. Besides, the Potency entry in [14], in [7], in [15], in assay [9], in assay [10] and in assay [12] was “inactive” throughout. Moreover, the Potency entry in assay [13] and in [16] was “inactive” each time. Besides, the outcome in assay [8] was inactive.
Take `CCS(=O)(=O)CCSP(=O)(OC)OC`: the Potency entry in assay [1], in assay [2], in [3], in assay [4], in assay [6] and in assay [17] was “inactive” in each case. The Potency entry in assay [14], in [7], in assay [15], in assay [9], in assay [19] and in assay [10] was “inactive” in each case. The Potency entry in assay [11], in assay [12], in assay [13] and in assay [16] was “inactive” each time. Besides, the molecule was called inactive in assay [18] and in assay [8]. In addition, the activity change, positive = activation in assay [20] is 13.8%.
Turning to `Cc1cccc(C#N)c1`, the Potency entry in assay [1], in assay [2], in assay [3], in [4], in assay [5] and in assay [6] was “inactive” throughout. Moreover, the Potency entry in assay [14], in [7], in [15], in assay [9], in [10] and in [11] was “inactive” each time. Also, the Potency result in [12], in assay [13] and in assay [16] was “inactive” in each case. Also, the result in [8] was inactive.
Turning to `CCOP(=S)(OCC)SCSc1ccc(Cl)cc1`, the Potency result in assay [1], in assay [2], in [3], in assay [4], in [6] and in assay [7] was “inactive” each time. The Potency entry in [10], in assay [12] and in [13] was “inactive” each time. The Potency in assay [5] was 27.3 µM (active). Further, the outcome in [8] was inactive.
With `O=C(N[C@H]1CN2CCC1CC2)c1cc2ccoc2cn1`, the Potency result in assay [1], in assay [2], in [3], in [4], in assay [5] and in [6] was “inactive” each time. The Potency entry in assay [7], in [15], in [9], in assay [10], in assay [12] and in assay [13] was “inactive” each time. Also, the outcome in assay [8] was inactive.

For the origin of these results see PubChem BioAssay (Tox21).
